# About 83,000 compounds went through this panel and 20% of them were active in at least one assay; those are over-represented in the sample as a whole.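 Testing used 96-well plates and a 48-hour single-concentration exposure. Example: -40 means 40% of the starting cells died.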 Unmarked numbers belong to inactive results. Active and inactive are the calls of the source. How the source made its calls: active means growth percent below 10; inactive means the rest.
# Tests used:
# Experiment in all cases: NCI-60 one-dose screen, 48 h (100 = growth as untreated, 0 = no growth, -100 = all killed)
# Conditions in all cases: 10 µM unless noted
# NCI-H23 lung = system: NCI-H23 lung
# NCI-H226 lung = system: NCI-H226 lung
# NCI-H322M lung = system: NCI-H322M lung
# HOP-62 NSCLC = system: HOP-62 NSCLC
# NCI-H460 lung = system: NCI-H460 lung
# HOP-92 NSCLC = system: HOP-92 NSCLC
# NCI-H522 lung = system: NCI-H522 lung
# A549/ATCC NSCLC = system: A549/ATCC NSCLC
# 786-0 renal = system: 786-0 renal
# COLO 205 colon = system: COLO 205 colon
# DU-145 prostate = system: DU-145 prostate
# K-562 leukemia = system: K-562 leukemia
# MALME-3M melanoma = system: MALME-3M melanoma
# MDA-MB-231 breast = system: MDA-MB-231 breast
# RXF 393 renal = system: RXF 393 renal
# SF-268 CNS = system: SF-268 CNS
# SF-539 CNS = system: SF-539 CNS
# UACC-257 melanoma = system: UACC-257 melanoma
# M14 melanoma = system: M14 melanoma
# SF-295 CNS = system: SF-295 CNS
SMILES,growth (NCI-H23 lung),growth (NCI-H226 lung),growth (NCI-H322M lung),growth (HOP-62 NSCLC),growth (NCI-H460 lung),growth (HOP-92 NSCLC),growth (NCI-H522 lung),growth (A549/ATCC NSCLC),growth (786-0 renal),growth (COLO 205 colon),growth (DU-145 prostate),growth (K-562 leukemia),growth (MALME-3M melanoma),growth (MDA-MB-231 breast),growth (RXF 393 renal),growth (SF-268 CNS),growth (SF-539 CNS),growth (UACC-257 melanoma),growth (M14 melanoma),growth (SF-295 CNS)
C/C(=N\Nc1cc(C)c2ccccc2n1)c1ccccn1,14%,-2.65% (active),-2.12% (active),15.1%,-44.7% (active),-13.9% (active),-25.7% (active),-0.781% (active),-63.9% (active),3.41% (active),18.3%,-41.4% (active),-77.9% (active),-28.7% (active),-77.4% (active),-6.64% (active),-53.8% (active),-62.1% (active),-81.4% (active),
Cn1cnc2c1c(=O)n(CCC(=O)Nc1ccc(F)cc1)c(=O)n2C,95.8%,106%,107%,100%,108%,96.4%,87.3%,89.1%,94.8%,104%,103%,108%,97.1%,101%,116%,105%,101%,,101%,102%
COc1ccc(-c2nc3ncccn3c2-c2nc3ccc(Br)cc3[nH]2)cc1,98.4%,93.5%,94.3%,99.3%,90.1%,77.1%,69.7%,84.9%,98.1%,104%,94.1%,63.5%,81.3%,72.9%,74.1%,99.6%,82.8%,92.6%,90.5%,
Nc1nc(N)c2nc3c(nc2n1)CCCCCCCCCC3,37.1%,102%,59.1%,58.1%,14.3%,79.7%,53.8%,20.4%,31.9%,54.1%,53.6%,29.1%,79.1%,84.9%,80%,42.1%,59.6%,55.5%,33.1%,
COc1cc2ncnc(Nc3ccc(OCc4cccc(F)c4)c(Cl)c3)c2cc1NC(=O)C1CCCC1,94.8%,76%,34.4%,78.9%,88.7%,76.4%,50%,65.2%,78.3%,97.2%,78.3%,91.2%,107%,84.5%,83%,89.1%,96.1%,,71.4%,101%
O=c1c2sc3ncc(Br)cc3c2ncn1-c1cccc(Cl)c1,87.4%,87.3%,48.2%,60.3%,24.9%,72.7%,82.8%,43%,89%,86.3%,53.3%,81.9%,52.5%,49.5%,73.6%,64.1%,81.4%,88.4%,76%,
O=C1CCN2C(=O)Nc3ccccc3C2C1 (centres undefined),101%,104%,95.8%,109%,100%,96.7%,100%,101%,99.3%,107%,112%,101%,87.4%,93.5%,112%,110%,95.5%,,86.3%,97.5%
C=C1C(=O)O[C@H]2[C@H]1CC/C(Cn1cc(-c3ccc(OC)cc3)nn1)=C\CC[C@@]1(C)O[C@@H]21,4.37% (active),-44.1% (active),88.7%,49.7%,87.6%,-60.1% (active),-78.7% (active),57.3%,-83.2% (active),-86% (active),-35% (active),-9.11% (active),-62.3% (active),-12.3% (active),-63.6% (active),12.7%,-16.6% (active),,-43.9% (active),88.8%
CC(=O)OCCCCCCn1c2ccccc2c2c3c(c4c5ccccc5n(C)c4c21)C(=O)N(O)C3=O,68%,63.7%,77.4%,58.7%,48.1%,101%,50.4%,94.5%,88%,70.1%,89.9%,59.7%,115%,64.5%,100%,70.2%,94.3%,,65.4%,91.5%
CC(C)=CCC/C(C)=C/CC/C(C)=C/CC/C(C)=C/CSC[C@H](NC(=O)CCCCCN1CCN(C)CC1)C(=O)NC1CCCCC1,73%,95.8%,89.8%,85.6%,-7.73% (active),76.4%,85%,71.7%,83.7%,8.86% (active),64.3%,-27.2% (active),71.2%,-81.3% (active),75.1%,84.8%,85.7%,105%,35.1%,
Fc1ccc(Nc2nc(Nc3ccc(-c4nc5ccccc5[nH]4)cc3)nc(N3CCCC3)n2)cc1,75.1%,79.9%,96%,78.6%,70.4%,64.4%,78.8%,61.2%,85.2%,86%,93.3%,-38.8% (active),85.7%,61.6%,77.8%,91.2%,81.6%,,-58.3% (active),90.9%
O=S(=O)(NCCNc1cc(-c2cn(-c3ccccc3)nc2-c2cccc(O)c2)ccn1)c1cccc(F)c1,45.8%,55.3%,56.2%,56.7%,33.1%,51.1%,26.7%,42.4%,16.8%,-4.68% (active),63.5%,7.94% (active),64.9%,11.5%,62.3%,54.9%,51.2%,,31.8%,22.4%
C[N+](C)(CCCCCC[N+](C)(C)C1c2ccccc2-c2ccccc21)C1c2ccccc2-c2ccccc21,103%,108%,131%,113%,109%,117%,80.9%,102%,112%,106%,118%,99.5%,104%,115%,113%,111%,102%,103%,106%,
OCCNc1nc(Nc2ccc(Cl)c(Cl)c2)nc2ccccc12,54.5%,61.7%,71%,49.1%,33.3%,27.4%,62%,37%,62%,-21.7% (active),70.9%,2.65% (active),31.1%,5.57% (active),16.8%,48.6%,75.1%,57.9%,29.9%,
COc1cc(-c2cc(-c3nc4ccc(F)cc4[nH]3)[nH]n2)cc(OC)c1OC,15.8%,-11.1% (active),48.7%,8.23% (active),33.5%,25.8%,9.45% (active),29%,53.7%,20.9%,35.5%,0.735% (active),7.29% (active),49.4%,36.5%,36.4%,52.6%,29.6%,21.5%,
COc1ccc(-c2cc(-c3c(C)oc4cc5occc5c(OC)c4c3=O)nc(N)c2C#N)cc1OC,73.4%,66.2%,81.2%,50.3%,32.4%,10.6%,47.1%,57.2%,83.1%,68.1%,81.9%,32%,86.4%,64.4%,61.6%,65.1%,64.2%,,72.2%,52.1%
